The supplement of paper PMC6555819

Experiments:
Assay in all cases: PBM binding z-score (relative to random genomic background probes); higher = stronger binding; sequences stand for … in GC…GCGATTGACAGCGTAGAATGAAGG
[1] = tested on: FXR:RXRa (NR concentration 270 nM, RXRa partner concentration 90 nM)
Procedure, shortened: (§1)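 Binding z-scores take random background probes as their reference. They come from custom Agilent 4×180K protein-binding microarrays incubated 1 h with ligand-free nuclear receptor dimers, with antibodies against each partner (one per run) detecting binding. Scanned fluorescence was regression-normalized.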

[2] = tested on: LXRa:RXRa (NR concentration 270 nM, RXRa partner concentration 90 nM)
Procedure, shortened: as §1

[3] = tested on: LXRa homodimer (NR concentration 270 nM)
Procedure, shortened: as §1

[4] = tested on: LXRb:RXRa (NR concentration 270 nM, RXRa partner concentration 90 nM)
Procedure, shortened: as §1

[5] = tested on: LXRb homodimer (NR concentration 270 nM)
Procedure, shortened: as §1

[6] = tested on: PPARa:RXRa (NR concentration 270 nM, RXRa partner concentration 90 nM)
Procedure, shortened: as §1

[7] = tested on: PPARg:RXRa (NR concentration 180 nM, RXRa partner concentration 90 nM)
Procedure, shortened: as §1

[8] = tested on: PPARg:RXRa 270nM:90nM, anti-RXR (NR concentration 270 nM, RXRa partner concentration 90 nM)
Procedure, shortened: as §1

[9] = tested on: PPARg:RXRa 30nM:10nM, anti-RXR (NR concentration 30 nM, RXRa partner concentration 10 nM)
Procedure, shortened: as §1

[10] = tested on: PPARg:RXRa 90nM:30nM, anti-RXR (NR concentration 90 nM, RXRa partner concentration 30 nM)
Procedure, shortened: as §1

[11] = tested on: PPARg:RXRa DBDmut IVT, anti-RXR (DBD mutation: RXRa K156A/R161A, NR concentration 270 nM, RXRa partner concentration 90 nM)
Procedure, shortened: as §1

[12] = tested on: PPARg:RXRa IVT, anti-PPARg (NR concentration 270 nM, RXRa partner concentration 90 nM)
Procedure, shortened: as §1

[13] = tested on: PPARg DBDmut:RXRa IVT, anti-PPARg (DBD mutation: PPARg1 K132A/R137A, NR concentration 270 nM, RXRa partner concentration 90 nM)
Procedure, shortened: as §1

[14] = tested on: PPARg DBDmut IVT, anti-PPARg (DBD mutation: PPARg1 K132A/R137A, NR concentration 270 nM)
Procedure, shortened: as §1

[15] = tested on: PPARg homodimer (NR concentration 180 nM)
Procedure, shortened: as §1

[16] = tested on: PXR:RXRa (NR concentration 270 nM, RXRa partner concentration 90 nM)
Procedure, shortened: as §1

[17] = tested on: PXR homodimer (NR concentration 270 nM)
Procedure, shortened: as §1

[18] = tested on: RARa:RXR (NR concentration 270 nM, RXRa partner concentration 90 nM)
Procedure, shortened: as §1

[19] = tested on: RARa homodimer (NR concentration 270 nM)
Procedure, shortened: as §1

[20] = tested on: RARb:RXRa (NR concentration 270 nM, RXRa partner concentration 90 nM)
Procedure, shortened: as §1

Row | Sequence | PBM binding z-score [1] | PBM binding z-score [2] | PBM binding z-score [3] | PBM binding z-score [4] | PBM binding z-score [5] | PBM binding z-score [6] | PBM binding z-score [7] | PBM binding z-score [8] | PBM binding z-score [9] | PBM binding z-score [10] | PBM binding z-score [11] | PBM binding z-score [12] | PBM binding z-score [13] | PBM binding z-score [14] | PBM binding z-score [15] | PBM binding z-score [16] | PBM binding z-score [17] | PBM binding z-score [18] | PBM binding z-score [19] | PBM binding z-score [20]
1 | ATCGAAAGGTCGAGGTGAGAATAGAGAAAGGGAA | 4.1 | 3.48 | 0.181 | 2.84 | 0.399 | 4.79 | 3.58 | 3.93 | 1.56 | 2.64 | 0.541 | 2.39 | 1.22 | 0.93 | 0.599 | 2.36 | 0.337 | 3.52 | 0.51 | 4.16
2 | TGTACAGGGTCAAAGGCCAGAGTACGAATGTCGA | 7.25 | 4.91 | -0.0298 | 4.39 | 0.326 | 6.34 | 8.21 | 7.42 | 5.22 | 7.52 | 2.29 | 5.22 | 1.24 | 1.55 | 1.87 | 4.52 | -0.0944 | 6.38 | 0.38 | 4.42
3 | ATACCAAGGTGATCGTGAGGTCGTTGACACTAAC | 2.81 | 1.92 | 0.798 | 1.38 | -0.392 | 1.59 | 0.583 | 0.586 | 0.0332 | 0.0166 | 0.337 | 1.12 | -0.329 | 0.642 | 1.07 | 3.23 | 1.34 | 2.52 | 0.306 | 1.4
4 | CGGAGTAGGTTATGGGGCATTCAGGCAACGGTGA | 0.339 | 0.3 | 0.0885 | 0.718 | -0.187 | 2.92 | 4.95 | 5.93 | 5.09 | 6.03 | 4.84 | 5.14 | 0.983 | -0.0364 | 1.28 | 0.209 | 0.125 | 0.151 | 0.386 | 0.965
5 | GCGACTGAGGCAAAGCAGGTTACCATAAGGTTGG | -0.391 | -0.493 | -0.444 | -0.567 | -1.32 | -0.0233 | 0.328 | -0.42 | -0.736 | -0.693 | 0.099 | -0.228 | -1.27 | -1.26 | -0.646 | -0.22 | -0.398 | 0.0827 | -0.323 | -0.412
6 | TCGAGTAGGTTAGTCGGGGCATCCAGCCAACATA | 0.256 | 0.187 | -0.411 | 0.296 | -1.13 | 0.822 | -0.0152 | 0.685 | 0.993 | 0.766 | 2.28 | 2.09 | -0.561 | 0.0213 | -0.139 | 0.0331 | -0.0889 | 0.263 | -0.138 | 0.628
7 | CCTAGCAGGCCAAACTGGGTCACTCAAGGCTTGA | 0.705 | 0.962 | -0.345 | 1.07 | -0.564 | 3.05 | 1.74 | 2.06 | -0.348 | 0.712 | 4.11 | 4.34 | -0.371 | -1.09 | 0.924 | 1.05 | -0.482 | 1.77 | -0.26 | 1.61
8 | ATCTCTAGGTAACATGTTCAGTGAAAGAGAGGAC | 0.248 | 0.254 | -0.139 | 0.402 | 0.902 | 0.519 | 1.15 | 1.25 | 0.432 | 1.07 | 3.39 | 2.6 | 1.47 | 1.39 | -0.116 | 0.0539 | -0.0105 | 0.322 | -0.388 | 0.433
9 | ACTATTAGTTGAGACGAGGGCAACCAATAGGTTG | 0.56 | 0.143 | -0.167 | 0.143 | -0.0545 | 0.282 | 0.647 | 0.464 | 0.235 | 0.58 | 0.183 | 0.992 | 0.202 | 0.799 | 0.0729 | 1.75 | 0.385 | 1.5 | 0.723 | 1.09
10 | CCTAGCAGGCCAGGGTCGCTCAAGCATTTCGCTT | 1.21 | 1.49 | -0.612 | 1.26 | -1.47 | 2.58 | -0.528 | 0.271 | -1.11 | -0.71 | -0.39 | -0.535 | -1.87 | -2.27 | -0.112 | 1.78 | -0.439 | 1.84 | -0.399 | 0.562
11 | TCTTGTAGATCAAGCAGGGTAAGAAAGCCTGAGT | 0.561 | -0.0537 | -0.634 | 0.0919 | -0.511 | 0.15 | -0.37 | 1.08 | 2.34 | 1.6 | 1.7 | 0.481 | -0.108 | -0.000734 | -0.854 | 0.136 | -0.0302 | 0.246 | -0.676 | -0.148
12 | CCTTACGGGTTACGAGGTTATAGCACGACGAGCG | 1.8 | 2.11 | 0.0451 | 1.8 | -0.317 | 3.36 | 2.89 | 3.03 | 0.671 | 1.8 | 1.39 | 2.73 | -0.246 | 1.02 | 1.32 | 1.95 | 0.0657 | 2.76 | 0.573 | 1.58
13 | CCTTCTGGGCCAAGGTCATTGATCAGTCAAAGCA | 2.83 | 2.99 | 0.639 | 2.84 | -0.27 | 3.75 | 3.12 | 4.15 | 1.37 | 3.57 | 3.79 | 4.03 | -0.283 | -0.969 | 1.45 | 3.33 | 1.12 | 3.11 | -0.215 | 3.39
14 | TATACAGGGTTAAAGGCCAGAGTACGAATGTCGA | 2.5 | 2.59 | 0.356 | 1.91 | 0.834 | 3.84 | 5.07 | 5.44 | 3.04 | 4.7 | 0.697 | 2.95 | 1.23 | 1.68 | 1.75 | 1.82 | 0.41 | 2.44 | 0.668 | 2.13
